# Screening data from PubChem BioAssay.
# Sfp inh = blocks B. subtilis Sfp PPTase activity; AID 1490; Potency, µM, for the others: largest response in the series, negative = inhibition, most hits filed as inhibitors; Q9F4F7; 3.5% of 310,000 active; Biochemical Sfp PPTase activity, qHTS;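 note: the enzyme is Sfp with the accession as filed and its product quenches rhodamine fluorescence; 0% = enzyme reaction without inhibitor and -100% = no enzyme wells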
#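 Fluorescence-quenching assay with 15 nM Sfp, 5 uM rhodamine-CoA and 12.5 uM BHQ-2-labelled ybbR peptide in pH 7.6 Hepes/MgCl2 buffer. Enzyme was pre-incubated with compound for 15 min at room temperature. Rate was taken from the 30-min fluorescence change (525/598 nm).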
# JMJD2A Tudor = blocks the human JMJD2A Tudor domain; 4.4% of 390,000 active; AID 504339; Potency, µM (top dose mostly 114 µM), inactives show top-dose activity change, negative = inhibition, usual class: inhibitors; O75164; AlphaScreen JMJD2A-Tudor / H3K4me3 peptide binding; note: % is set by controls: 0 for no effect and ±100 for the full control effect; nearly all actives have a fitted effect of over 50% in size
# G9a block = blocks human histone lysine methyltransferase G9a | Q96KQ7 | G9a H3K9 monomethylation, AlphaScreen, 2 h | 8.8% of 350,000 active | Potency, µM (titrated, usually from 102 µM), without a hit: top-dose activity, negative = inhibition, most hits filed as inhibitors | AID 504332; note: % is set by controls: 0 for no effect and ±100 for the full control effect; nearly all actives have a fitted effect of over 75% in size
#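 AlphaScreen read-out: biotin-H3K9 peptide (500 nM) methylation by 20 nM enzyme with 20 uM SAM, 2 h at room temperature after 15 min compound preincubation; anti-monomethyl H3K9 antibody plus donor/acceptor beads, 10 min dark.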
# BAZ2B block = BAZ2B (human) inhibition | 4.4% of 360,000 active | Potency, µM (highest dose often 114 µM), without a hit: at the top dose activity change, negative = inhibition, usual class: inhibitors | Q9UIF8 | AlphaScreen BAZ2B-H3K14Ac peptide displacement; note: % is set by controls: 0 for no effect and ±100 for the full control effect; nearly all actives have a fitted effect of over 60% in size
#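 Multi-concentration screen (max 110 uM) measuring displacement of acetylated histone H3 peptide from BAZ2B by AlphaScreen, using 50 nM protein, 50 nM peptide and 10 ug/mL streptavidin donor plus Ni-chelate acceptor beads.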
# HP1b binding inh = blocks HP1-beta chromodomain binding to methylated histone tails; AlphaScreen HP1-beta / biotin-H3K9me3 peptide binding; 0.56% of 390,000 active; Potency, µM (titrated, usually from 114 µM), for the others: at the top dose activity change, negative = inhibition, hits mostly inhibitors; P83916; AID 540317; note: nearly all actives have a fitted effect of over 70% in size
#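 AlphaScreen: HP1-beta (50 nM) preformed 30 min with biotin-H3(1-18)K9me3 peptide (50 nM) in PBS pH 7.4, 0.01% Tween-20. Compound added for 30 min at RT, then streptavidin donor/nickel chelate acceptor beads (10 ug/mL) for 30 min.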
# PLK1 PBD inh = PLK1 (human) polo-box domain binding inhibition | 2.8% of 360,000 active | Plk1 PBD binding of FITC phosphopeptide, fluorescence polarization | P53350 | Potency, µM, inactives show max response, negative = inhibition, most hits filed as inhibitors; note: series mostly up to about 57 µM; % is set by controls: 0 for no effect and ±100 for the full control effect; nearly all actives have a fitted effect of over 65% in size
# Target sequence (P53350 whole entry, looked up, the tested form may be a part): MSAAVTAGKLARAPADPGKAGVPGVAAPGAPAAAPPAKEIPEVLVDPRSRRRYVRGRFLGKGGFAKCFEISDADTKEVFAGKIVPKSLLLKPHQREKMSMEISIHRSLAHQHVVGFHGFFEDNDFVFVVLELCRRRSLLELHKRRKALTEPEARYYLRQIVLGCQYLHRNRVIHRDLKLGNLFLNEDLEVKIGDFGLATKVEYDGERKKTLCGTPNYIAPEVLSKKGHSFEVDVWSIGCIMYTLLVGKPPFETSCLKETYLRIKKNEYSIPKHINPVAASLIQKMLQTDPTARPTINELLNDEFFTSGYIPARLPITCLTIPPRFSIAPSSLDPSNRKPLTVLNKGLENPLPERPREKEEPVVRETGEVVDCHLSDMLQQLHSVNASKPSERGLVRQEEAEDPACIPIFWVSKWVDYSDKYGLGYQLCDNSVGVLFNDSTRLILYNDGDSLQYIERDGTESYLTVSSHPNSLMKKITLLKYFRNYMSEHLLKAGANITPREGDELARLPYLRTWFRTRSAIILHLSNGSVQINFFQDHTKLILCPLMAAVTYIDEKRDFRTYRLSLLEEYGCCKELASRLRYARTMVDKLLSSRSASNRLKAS
# Numbers without * were called inactive; ? = inconclusive; · = no result given; [ ] = remark or other dose. A selection: hits, their analogues and other compounds. The true share with any hit is near 12%. Calls come from the whole dose curve; as a rule, active = well fitted curve in the direction sought with a large enough effect; inconclusive = small, poorly fitted or top-dose-only effect, or another doubt; inactive = no such curve, though single readings can be large; an effect the other way counts as inactive or inconclusive. Potency is the fitted concentration of half-maximal effect.
SMILES,Sfp inh,JMJD2A Tudor,G9a block,BAZ2B block,HP1b binding inh,PLK1 PBD inh
Cc1cc(N/N=C(/CCC(=O)O)C(=O)O)nc2ccccc12,50µM*,?,3.2µM*,?,35%,-8%
S=C(NCc1ccccc1)N1CCn2cccc2C1c1ccncc1 (stereo unspecified),15%,-25%,?,?,42%,17µM*
O=C(O)COc1ccccc1/C=N/NC(=O)c1ccc(F)cc1,-29%,-16%,45µM*,?,16%,-7%
CCOc1ccc(NC(=S)Nc2cccnc2)cc1,?,-10%,45µM*,-14%,-9%,30µM*
Cc1ccc(/C=c2/sc3nnc(-c4ccccc4Cl)n3c2=O)o1,13µM*,22µM*,11µM*,40µM*,-35%,-22%
Cc1ccc(Nc2c(-c3ccc(C)o3)nc3cnccn23)cc1,10µM*,40µM*,32µM*,?,?,14µM*
CN(C)c1ccc(NC(=O)CCCCCn2nnc3ccccc3c2=O)cc1,7%,-25%,50µM*,-20%,16%,-8%
CC(=O)Nc1cccc(-c2ccnc3c2CC(C(=O)Nc2cccc(N(C)C)c2)O3)c1 (stereo unspecified),·,·,·,·,·,-7%
Cc1cc(=O)[nH]c(N/N=C/c2ccco2)n1,?,-17%,-33%[2.33 µM],7%,44%,-4%
CCOc1cccc(CNCCO)c1OCc1ccc(Cl)cc1Cl,?,-11%,12%[59 µM],6%,16%,-3%
Cc1ccc(NC(=O)c2cnn(-c3ccccc3)c2NC(=O)c2ccco2)cc1,18%,-32%[11.4 µM],15%,5%,-10%,3.4µM*
CCOC(=O)N1CCC(NC(=O)c2ccc(CS(=O)c3cccc(Cl)c3)o2)CC1 (stereo unspecified),9%,-5%,5%,-24%,40%,?
CC1=C/C(=C\c2ccc(Br)o2)C(=O)O1,3%,40µM*,?,32µM*,?,19µM*
CCOC(=O)c1cnc(SCc2nc(N)nc(Nc3ccc(C)cc3)n2)nc1N,4%,-15%[11.4 µM],18µM*,-11%,55%,?
Cc1ccc2sc(N(CCCN(C)C)C(=O)c3ccc(S(=O)(=O)N4CCCCCC4)cc3)nc2c1C,·,?,50µM*,?,-21%,-10%
Cc1ccccc1CN1C(=O)c2ccccc2S(=O)c2ccc(C(=O)NCc3ccc(Cl)cc3)cc21 (stereo unspecified),·,-13%,-8%[59 µM],0%,26%,·
O=S(=O)(Cc1ccccc1)N1CCc2ccccc21,1%,·,?,0%,·,·
c1ccc2c(c1)nc(Nc1ccc(N3CCCCC3)cc1)c1nncn12,11%,45µM*,16µM*,28µM*,?,-5%
CCCN1CCC(NC(=S)Nc2cccc(Cl)c2Cl)CC1,19%,-7%,?,-12%,58%,-2%
CC1CCc2c(sc(NC(=O)CCCOc3ccc(C(C)(C)C)cc3)c2C(N)=O)C1 (stereo unspecified),·,-6%,?,6%,14%,·
CC(=O)c1ccc(N(CC(=O)NC2CCS(=O)(=O)C2)S(=O)(=O)c2ccc(Cl)cc2)cc1 (stereo unspecified),·,-10%,-1%[12.7 µM],8%,22%,-21%
Cc1nonc1CC(=O)N1CCCC(C(=O)c2cccc(C(F)(F)F)c2)C1 (stereo unspecified),8%,-11%,15%,6%,48%,1%
COCCOC1CCN(C(=O)C2CCC(=O)N(CCc3ccccc3)C2)CC1 (stereo unspecified),1%,-8%,·,17%,22%,5%
Cc1ccc(C2CC(C(F)F)n3ncc(C(=O)Nc4cnn(Cc5ccccc5C)c4)c3N2)cc1 (stereo unspecified),11%,-23%,45µM*,8%,1%,3%
CCCNC(=O)NCCc1c(C)[nH]c2ccccc12,25%,-19%,0%,0%,16%,-9%
SMILES,Sfp inh,JMJD2A Tudor,G9a block,BAZ2B block,HP1b binding inh,PLK1 PBD inh
COc1cc(OC)c(N(C)C(=O)c2sc3nc4n(c(=O)c3c2C)CCCCC4)cc1Cl,·,?,14µM*,50µM*,20%,·
Cc1cccc(N2CC(C(=O)Nc3nnc(SCc4ccccn4)s3)CC2=O)c1 (stereo unspecified),?,-35%,10µM*,?,37%,?
Cc1cccc(N(CC(=O)Nc2ccc(F)cc2)S(C)(=O)=O)c1,9%,-13%,4%,3%,20%,-8%
C#CCOCCOCCOCCNc1nc(N2CCN(C(=O)[C@H]([C@@H](C)CC)n3cc([C@@H](N)CO)nn3)CC2)nc(N2CCN(C(=O)[C@H](Cc3ccc(O)cc3)n3cc([C@@H](N)CC(C)C)nn3)CC2)n1,6%,56µM*,?,32µM*,-11%,3%
CCSC1=C(C#N)C(c2ccc(OC)c(OC)c2)CC(=O)N1 (stereo unspecified),16%,-9%,-26%[12.7 µM],-7%,29%,-5%
COc1cccc(NC(=O)CSc2nc3ccccc3n2C)c1,3%,?,3%[59 µM],-9%,-6%,17µM*
C/C(=N\Nc1nncc2ccccc12)c1ccc(C(C)(C)C)cc1,2%,-7%,-10%[2.33 µM],56µM*,0%,4%
CN(Cc1ccccc1)c1ncc(C=O)s1,-12%,4%,·,12%,22%,-13%
Cc1ccc2[nH]c(=O)c(CN(CCCO)Cc3nnnn3Cc3ccccc3)cc2c1,·,-4%[57.1 µM],·,·,6%[57 µM],·
O=C(O/N=C1\C(=O)N(c2ccccc2)c2ccccc21)C1CC1,-17%,-15%,43%,-4%,22%,-24%
Oc1ccc2ccccc2c1CNn1cnnc1,-3%,-19%,11µM*,0%,25%,-15%
CC[N+](C)(CC)CC(=O)OCC1C(C)C=C(C)CC1C (stereo unspecified),89µM*,?,?,-36%,7%,-14%
CN(C)/C=N/N(C)c1ncccc1[N+](=O)[O-],11%,-12%,?,0%,17%,-3%
COc1ccc(C(=O)Nc2ccc(Cn3ccnc3)cc2)cc1OC,8%,-8%,1%,-37%,37%,-3%
CCOc1ccccc1-c1cc(-c2n[nH]c(=S)n2CC)c2ccccc2n1,3%,45µM*,10µM*,-37%,17%,-17%
Cc1cc(=O)[nH]c(NN=C2CCC(C(C)(C)C)CC2)n1 (stereo unspecified),50µM*,-16%,32µM*,6%,48%,-3%
CC(C)c1ccc(N=C(N)N=C(N)N)cc1,16%,-20%,14%,-4%,17%,-20%
